Bioassay records (PubChem BioAssay)
Only some compounds are listed: those with a hit (about 4% of all), similar ones and a draw of the others.
Peg3 promoter – Peg3 promoter-driven luciferase inhibitors, primary screen, cell-based, HeLa, luciferase luminescence. 360,000 compounds, 1.7% hits. AID 588405, 2011. inhibition, % at 20 µM. HeLa PEG-Prom luciferase reporter, overnight;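 active means inhibition of at least 50% at 20 µM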
KKLEB tox – cytotoxicity in KKLEB CF airway cells, primary screen, cytotoxicity control for CF NF-kB inhibitor project, cell-based, uHTS, fluorescence assay plates; AID 602141, 2011; KKLEB CF airway cells viability, ATPlite luminescence, overnight; stronger effect = lower value; cells stimulated with P. aeruginosa culture filtrate; 360,000 compounds, 0.36% hits; activity change (cytotoxicity), % at 5 µM;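 active means corrected activity change at or below -50% at 5 µM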
TROY signal inh – inhibitors of TROY-driven NF-kB signaling, primary screen, Q293 LMP1-TROYcd cells, NF-kB luciferase, uHTS. Q293 LMP1-TROYcd NF-kB luciferase reporter, 4 h. inhibition, % at 10 µM. 360,000 compounds, 0.98% hits. AID 1347056, 2019;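 active means compounds whose plate-normalised and pattern-corrected inhibition of the luciferase reporter signal at the single screening dose is 50% or more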
TWEAK-Fn14 inh – inhibitors of TWEAK-Fn14 signaling, primary screen, luciferase reporter cells, uHTS; inhibition, % at 10 µM; 360,000 compounds, 2% hits; TWEAK-stimulated Fn14 reporter cells, luciferase luminescence, 8 h; in the data active means inhibition above about 50%
CF NFkB inh – inhibitors of PAF-induced NF-kB signaling, primary screen, cell-based, GFP fluorescence, uHTS; KKLEB NF-kB-GFP reporter, GFP fluorescence overnight; inhibition, % at 5 µM; 360,000 compounds, 0.86% hits; AID 588850, 2011;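 active means at least 50% inhibition at 5 µM, scaled per plate between neutral and stimulator controls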;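 further: PAF is a Pseudomonas aeruginosa culture filtrate used as stimulus; plate controls were PAF-stimulated DMSO wells for no effect and unstimulated DMSO wells for full effect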
HIF-2a inh – HIF-2a reporter inhibitors, primary screen, luminescence, 786-0 RCC cells | 786-0 RCC cells HIF-2a reporter, luciferase luminescence, overnight | inhibition, % at 18.8 µM | 360,000 compounds, 0.72% hits;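 active means inhibition of the luminescence signal of 40% or more relative to plate controls, in a single-dose primary screen at 18.75 µM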
Starred values were filed as active, the others as inactive; nt = not tested or not shown.

SMILES	Peg3 promoter	KKLEB tox	TROY signal inh	TWEAK-Fn14 inh	CF NFkB inh	HIF-2a inh
COc1ccc(CCNC(=O)COC(=O)c2cc(=O)[nH]c3ccccc23)cc1	-10	5	-4	-3	-8	-10
CC(C)c1ccc(OCC(=O)NN2C(=O)c3ccccc3C2=O)c(Br)c1	4	0	-17	69*	-9	1
COc1cccc2c1C(=O)c1c(O)c3c(c(O)c1C2=O)C[C@@](O)(C(C)=O)C[C@@H]3O[C@H]1C[C@H](N)[C@H](O)[C@H](C)O1	89*	-47	69*	96*	66*	26
COc1ccc(Nc2nc3ccc(C)cc3cc2C#N)c(OC)c1	13	8	-21	85*	-15	-37
COCCNc1nc(Oc2ccc(NC(C)=O)cc2)c2sc(-c3ccccc3)cc2n1	-25	-13	-26	-6	17	-33
O=C(OC(C(=O)NC1CCCCC1)c1ccccc1F)c1ccco1 (centres undefined)	1	4	-12	-11	-10	6
Cc1cccc(Nc2nc3c(S(=O)(=O)c4ccccc4)nnn3c3ccccc23)c1	2	-10	53*	-44	-7	16
Cn1cc(Cc2ccc(C(=O)NC34CC5CC(CC(C5)C3)C4)cn2)c2ccccc21	5	5	8	0	-23	10
COc1cc(CNCCc2ccccc2)cc(Cl)c1OCc1ccccc1	90*	-9	7	-18	14	16
COc1cc(OC)c(-c2c3cc(O)c(=O)cc-3oc3cc(O)c(O)cc23)cc1OC	34	-11	8	62*	-7	22
Cc1nnc(C)c2c(C)n(-c3ccc4ncccc4c3)c(C)c12	-9	1	52*	1	8	11
O=C1CC(N2CCCCCC2)C(=O)N1c1ccc2c(c1)OCO2 (centres undefined)	-5	-2	-7	-12	5	-15
CC1=Nc2ccccc2/C1=C/c1sc(=N)n(-c2nccs2)c1O	18	7	74*	101*	-4	16
O=[N+]([O-])c1cc(Cl)c(Cl)c(Cl)c1Cl	-5	2	11	7	18	19
COc1ccccc1-c1ccc2c(c1)C(C)(Cc1ccc(F)c(Cl)c1)C(=O)N2 (centres undefined)	20	0	21	46	20	-15
Cn1c(=O)c(C(=O)NC2CCCCCC2)c(O)c2ccccc21	-120	-7	-26	-27	12	-158
O=[N+]([O-])c1ccc2nc(/C=C/c3ccc(Cl)cc3)[nH]c2c1	-128	1	71*	76*	3	-377
COc1ccccc1N(Cc1ccccc1)S(=O)(=O)c1cccc(C(=O)Nc2ccc(C)cn2)c1	38	1	20	53*	-3	21
CC(=O)c1ccccc1OCc1ccc(S(=O)(=O)Cc2ccccc2)cc1	22	8	33	22	-13	-15
Cc1ccc(-n2nc3ccc(NC(=S)NC(=O)/C=C/c4ccco4)cc3n2)cc1	-192	4	-27	10	-16	-68
CCCCn1c(N)c(N(CCOC)C(=O)c2c(CC)noc2C)c(=O)[nH]c1=O	-10	-8	11	7	17	8
COc1ccc(NC(=O)C2Cc3c(-c4ccccc4Oc4ccccc4)ccnc3O2)cc1OC (centres undefined)	29	12	43	63*	5	11
COc1cccc(CN2CC(C(=O)N3CCCO3)CCC2=O)c1 (centres undefined)	-11	1	-18	-8	-1	-7
O=c1cc(-c2ccccc2)oc2ccc(Br)cc12	-277	-8	-39	-19	-22	-307
CCN(CC(=O)Nc1cc(Cl)ccc1C)C(=O)CCS(=O)(=O)c1ccc(C)cc1	19	13	2	11	11	9
SMILES	Peg3 promoter	KKLEB tox	TROY signal inh	TWEAK-Fn14 inh	CF NFkB inh	HIF-2a inh
NC(=O)c1cccc(-c2cnc3c(Nc4cccc(OC(F)(F)C(F)F)c4)nccn23)c1	-117	-10	46	72*	11	-242
COc1cc(N=Nc2ccc(Br)cc2)cc(C=O)c1O	49	-46	47	87*	85*	-72
O=C(NC(=S)Nc1ccc(S(=O)(=O)NC2CCCCC2)cc1)c1cccs1	4	9	17	53*	12	16
c1ccc2c(c1)cnc1ccccc12	-6	3	1	7	0	-1
C=CCN=C(NC#N)SCC(=O)c1cccc(OC)c1	-172	-20	-24	20	61*	-178
O=C(Nc1ccccc1)c1cc(C2CCCN(C(=O)C/C=C/c3ccccc3)C2)on1 (centres undefined)	-105	0	7	7	-1	-148
CCOC1=C2[C@H](c3ccccc3Cl)N(S(=O)(=O)c3ccc(C)cc3)C[C@H]2C(C#N)(C#N)C(C#N)(C#N)C1	50	-14	8	12	32	61*
CSCCC(C(=O)Nc1c(C)cccc1C)N1CCN(C/C=C/c2ccccc2)CC1 (centres undefined)	1	2	19	-17	-11	1
COc1ccc(C(C(=O)NC2CCCCC2)N(C(=O)CCl)c2cccc(Cl)c2)cc1 (centres undefined)	102*	-76*	-37	58*	100*	36
COc1ccccc1C(=O)NCCC(=O)NCC1COc2ccccc2O1 (centres undefined)	5	2	-6	-9	1	15
O=C(CSc1nc2ccccc2c(=O)n1CCCN1CCOCC1)Nc1ccc(Br)cc1	-7	0	-12	-16	-14	-3
CCCCN1C(=O)C(CC(=O)NCC2CCCCC2)CC(C(=O)N2CCOCC2)=C1C (centres undefined)	-32	11	-8	8	-2	-17
CC1(C)CCCN(C(=O)c2ccc3c(c2NCCO)C(=O)c2ccccc2C3=O)C1	23	-1	9	25	-2	40*
O=C(N[C@H]1CC[C@H](CCNC(=O)C2CC2)O[C@@H]1CO)c1ccccn1	nt	nt	nt	nt	nt	-4
COc1ccc(CC(=O)NC(C)c2nnc(SCc3nc4ccccc4c(=O)[nH]3)n2C)cc1 (centres undefined)	7	5	nt	75*	4	5
N#C/C(=N\Nc1ccc(S(=O)(=O)N2CCOCC2)cc1)C(N)=S	-11	-2	12	32	11	8
CCC(=O)N1CCCC(C)(C(=O)Nc2nccc3cccnc23)C1 (centres undefined)	11	4	-6	-14	-14	14
CCCCC/C=C\C/C=C\C/C=C\CCCCC(=O)O	10	10	-30	9	-10	-3
c1csc(CCNc2ncnc3sc4c(c23)CCC4)c1	-8	-21	54*	61*	42	-17
COc1ccc(/C=C(/C(=O)c2cccs2)N2C=CC=CC2=C(C#N)C#N)cc1	94*	-22	40	34	29	1
COc1cc(NS(=O)(=O)c2ccc(OC)c(OC)c2)cc(OC)c1	52*	11	-2	7	0	5
